Data: PubChem BioAssay AID1159580 (chemical genetic matrix, 2015)
Screen size: about 5,500 compounds; about 2,000 (36%) were called active. Inconclusive results (about 18%) are left out. Rule as the data show it: active = normalized growth mostly below about 0.91 (no sharp cut-off); inconclusive = no clear call, values can overlap the other calls; inactive = mostly above about 0.92. The list shows a part of the results.

Experiment: chemical genetic growth profiling, strain panel (AID 1159580);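 also: tested at 20 µM; growth read once vehicle control cultures reached saturation at 30 °C; 1 = growth at the plate median or of vehicle wells; lower values mean less growth of the strain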
Conditions: growth OD

Measured: normalized growth

CC(N)CCCC(C)(C)O (centres undefined)
inactive: S. cerevisiae deletion strains, locus YJR066W, strain TOR1, active compounds read low 1.01 | S. cerevisiae deletion strains, locus YKL009W, strain mrt4, active compounds read low 0.985 | S. cerevisiae deletion strains, locus YKL068W, active compounds read low 0.995 | S. cerevisiae deletion strains, locus YKL085W, strain MDH1 (second series), active compounds read low 0.995 | S. cerevisiae deletion strains, locus YKL085W, strain MDH1, active compounds read low 0.995 | S. cerevisiae deletion strains, locus YKL160W, strain elf1, active compounds read low 0.991 | S. cerevisiae deletion strains, locus YKL190W, strain CNB1, active compounds read low 0.995 | S. cerevisiae deletion strains, locus YKR001C, strain vps1, active compounds read low 0.99 | S. cerevisiae deletion strains, locus YKR026C, strain gcn3, active compounds read low 0.956 | S. cerevisiae deletion strains, locus YKR091W, strain srl3, active compounds read low 0.977 | S. cerevisiae deletion strains, locus YLL001W, strain dnm1, active compounds read low 0.974 | S. cerevisiae deletion strains, locus YLL026W, active compounds read low 0.979 | S. cerevisiae deletion strains, locus YLL041C, strain sdh2, active compounds read low 0.968 | S. cerevisiae deletion strains, locus YLR027C, strain aat2, active compounds read low 0.99 | S. cerevisiae deletion strains, locus YLR039C, strain RIC1, active compounds read low 1.01 | S. cerevisiae deletion strains, locus YLR058C, strain SHM2, active compounds read low 1.01 | S. cerevisiae deletion strains, locus YLR102C, strain apc9, active compounds read low 1.01 | S. cerevisiae deletion strains, locus YLR113W, strain HOG1, active compounds read low 0.988 | S. cerevisiae deletion strains, locus YLR221C, strain rsa3, active compounds read low 0.982 | S. cerevisiae deletion strains, locus YLR258W, strain gsy2, active compounds read low 0.982 | S. cerevisiae deletion strains, locus YLR262C, strain YPT6 (second series), active compounds read low 0.995 | S. cerevisiae deletion strains, locus YLR262C, strain YPT6, active compounds read low 1.03 | S. cerevisiae deletion strains, locus YLR268W, strain sec22, active compounds read low 0.999 | S. cerevisiae deletion strains, locus YLR320W, strain mms22, active compounds read low 1.01 | S. cerevisiae deletion strains, locus YLR330W, strain CHS5, active compounds read low 1.01 | S. cerevisiae deletion strains, locus YLR342W, strain FKS1 (second series), active compounds read low 1.04 | S. cerevisiae deletion strains, locus YLR342W, strain FKS1, active compounds read low 0.982 | S. cerevisiae deletion strains, locus YLR357W, strain rsc2, active compounds read low 0.981 | S. cerevisiae deletion strains, locus YLR370C, strain arc18, active compounds read low 0.988 | S. cerevisiae deletion strains, locus YLR371W, strain rom2, active compounds read low 0.991 | S. cerevisiae deletion strains, locus YLR384C, strain iki3, active compounds read low 0.985 | S. cerevisiae deletion strains, locus YLR418C, strain cdc73, active compounds read low 1.05 | S. cerevisiae deletion strains, locus YML016C, strain PPZ1, active compounds read low 1 | S. cerevisiae deletion strains, locus YML032C, strain rad52, active compounds read low 0.986 | S. cerevisiae deletion strains, locus YML120C, strain ndi1, active compounds read low 0.981 | S. cerevisiae deletion strains, locus YML124C, strain tub3, active compounds read low 1.01 | S. cerevisiae deletion strains, locus YMR058W, strain fet3, active compounds read low 0.974 | S. cerevisiae deletion strains, locus YMR078C, strain ctf18, active compounds read low 1.01 | S. cerevisiae deletion strains, locus YMR125W, strain sto1, active compounds read low 0.957 | S. cerevisiae deletion strains, locus YMR129W, active compounds read low 0.978 | S. cerevisiae deletion strains, locus YMR205C, strain PFK2, active compounds read low 1.01 | S. cerevisiae deletion strains, locus YMR223W, strain ubp8, active compounds read low 1.02 | S. cerevisiae deletion strains, locus YMR231W, strain pep5, active compounds read low 0.983 | S. cerevisiae deletion strains, locus YMR263W, strain SAP30, active compounds read low 0.984 | S. cerevisiae deletion strains, locus YMR307W, strain GAS1, active compounds read low 1.06 | S. cerevisiae deletion strains, locus YNL067W, strain RPL9B, active compounds read low 0.973 | S. cerevisiae deletion strains, locus YNL071W, strain lat1, active compounds read low 0.987 | S. cerevisiae deletion strains, locus YNL183C, strain NPR1, active compounds read low 1.03 | S. cerevisiae deletion strains, locus YNL209W, strain ssb2, active compounds read low 0.976 | S. cerevisiae deletion strains, locus YNL233W, strain BNI4, active compounds read low 0.97 | S. cerevisiae deletion strains, locus YNL248C, strain rpa49, active compounds read low 0.965 | S. cerevisiae deletion strains, locus YNL250W, strain rad50, active compounds read low 0.996 | S. cerevisiae deletion strains, locus YNL271C, strain bni1, active compounds read low 1.01 | S. cerevisiae deletion strains, locus YNL298W, strain CLA4, active compounds read low 0.999 | S. cerevisiae deletion strains, locus YNL307C, strain MCK1, active compounds read low 1.01 | S. cerevisiae deletion strains, locus YNL322C, strain KRE1 (second series), active compounds read low 0.972 | S. cerevisiae deletion strains, locus YNR049C, strain mso1, active compounds read low 0.965 | S. cerevisiae deletion strains, locus YNR052C, strain pop2, active compounds read low 1 | S. cerevisiae deletion strains, locus YOL006C, strain TOP1, active compounds read low 0.947 | S. cerevisiae deletion strains, locus YOL012C, strain htz1 0.693 | S. cerevisiae deletion strains, locus YOL147C, strain pex11, active compounds read low 1 | S. cerevisiae deletion strains, locus YOR001W, strain rrp6, active compounds read low 0.961 | S. cerevisiae deletion strains, locus YOR061W, strain CKA2, active compounds read low 1 | S. cerevisiae deletion strains, locus YOR069W, strain VPS5, active compounds read low 1.01 | S. cerevisiae deletion strains, locus YOR070C, strain gyp1, active compounds read low 0.992 | S. cerevisiae deletion strains, locus YOR080W, strain dia2, active compounds read low 0.98 | S. cerevisiae deletion strains, locus YOR083W, strain WHI5, active compounds read low 0.979 | S. cerevisiae deletion strains, locus YOR106W, strain vam3, active compounds read low 0.978 | S. cerevisiae deletion strains, locus YOR136W, strain idh2, active compounds read low 0.991 | S. cerevisiae deletion strains, locus YOR144C, strain elg1, active compounds read low 0.995 | S. cerevisiae deletion strains, locus YOR184W, strain ser1, active compounds read low 0.999 | S. cerevisiae deletion strains, locus YOR231W, strain MKK1, active compounds read low 1.03 | S. cerevisiae deletion strains, locus YOR265W, strain rbl2, active compounds read low 0.982 | S. cerevisiae deletion strains, locus YOR270C, strain vph1, active compounds read low 0.989 | S. cerevisiae deletion strains, locus YOR290C, strain snf2, active compounds read low 0.94 | S. cerevisiae deletion strains, locus YOR316C, strain cot1, active compounds read low 1 | S. cerevisiae deletion strains, locus YPL051W, strain arl3, active compounds read low 0.979 | S. cerevisiae deletion strains, locus YPL055C, strain LGE1, active compounds read low 0.915 | S. cerevisiae deletion strains, locus YPL078C, strain atp4, active compounds read low 0.975 | S. cerevisiae deletion strains, locus YPL106C, strain sse1, active compounds read low 0.951 | S. cerevisiae deletion strains, locus YPL240C, strain hsp82, active compounds read low 0.966 | S. cerevisiae deletion strains, locus YPL241C, strain CIN2, active compounds read low 1 | S. cerevisiae deletion strains, locus YPL256C, strain CLN2, active compounds read low 1.1 | S. cerevisiae deletion strains, locus YPR119W, strain clb2, active compounds read low 0.997 | S. cerevisiae deletion strains, locus YPR141C, strain kar3, active compounds read low 1 | S. cerevisiae deletion strains, locus YPR163C, strain tif3, active compounds read low 1 | S. cerevisiae deletion strains, locus YPR167C, strain met16, active compounds read low 1.01 | S. cerevisiae deletion strains, strain wtn01, active compounds read low 1 | S. cerevisiae strains, strain wild type, active compounds read low 1
